{"source": "the supplement of paper PMC6555819", "assay_in_all_cases": "PBM binding z-score (relative to random genomic background probes); higher = stronger binding; sequences stand for … in GC…GCGATTGACAGCGTAGAATGAAGG", "key": {"[1]": {"system": "RARb homodimer (NR concentration 270 nM)", "outline": "(§1)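 Antibodies against each partner of ligand-free nuclear receptor dimers (one per run) detected binding on custom Agilent 4×180K protein-binding microarrays after 1 h incubation. The double-stranded probes had 34-nt variable regions carrying direct-repeat seeds, single-nucleotide variants, half-site ablations and random human genomic background sequences. Binding z-scores, from regression-normalized fluorescence, use the random background probes as reference.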"}, "[2]": {"system": "RARg:RXRa (NR concentration 270 nM, RXRa partner concentration 90 nM)", "outline": "as §1"}, "[3]": {"system": "RARg homodimer (NR concentration 270 nM)", "outline": "as §1"}, "[4]": {"system": "RXRa DBDmut IVT, anti-RXR (DBD mutation: RXRa K156A/R161A, NR concentration 90 nM)", "outline": "as §1"}, "[5]": {"system": "RXRa homodimer (NR concentration 180 nM)", "outline": "as §1"}, "[6]": {"system": "THRa:RXRa (NR concentration 90 nM, RXRa partner concentration 90 nM)", "outline": "as §1"}, "[7]": {"system": "THRa homodimer (NR concentration 90 nM)", "outline": "as §1"}, "[8]": {"system": "VDR homodimer (NR concentration 270 nM)", "outline": "as §1"}}}
{"sequence": "TCGTGTAGATCAACAGGAGGTTAAGAAAGATCGA", "values": [{"measurement": "PBM binding z-score", "setting": "[1]", "result": 0.472}, {"measurement": "PBM binding z-score", "setting": "[2]", "result": 0.729}, {"measurement": "PBM binding z-score", "setting": "[3]", "result": 0.231}, {"measurement": "PBM binding z-score", "setting": "[4]", "result": -0.0769}, {"measurement": "PBM binding z-score", "setting": "[5]", "result": 0.672}, {"measurement": "PBM binding z-score", "setting": "[6]", "result": 0.819}, {"measurement": "PBM binding z-score", "setting": "[7]", "result": -0.773}, {"measurement": "PBM binding z-score", "setting": "[8]", "result": -0.463}]}
{"sequence": "TCAAATAGGTAAATGCTAGGTGAAAGTCCGATCT", "values": [{"measurement": "PBM binding z-score", "setting": "[1]", "result": 0.514}, {"measurement": "PBM binding z-score", "setting": "[2]", "result": 0.401}, {"measurement": "PBM binding z-score", "setting": "[3]", "result": 0.304}, {"measurement": "PBM binding z-score", "setting": "[4]", "result": 1.84}, {"measurement": "PBM binding z-score", "setting": "[5]", "result": 1.06}, {"measurement": "PBM binding z-score", "setting": "[6]", "result": 1.38}, {"measurement": "PBM binding z-score", "setting": "[7]", "result": 0.625}, {"measurement": "PBM binding z-score", "setting": "[8]", "result": 0.251}]}
{"sequence": "TCTAGCAGGCCAGAGGGTCACTCAAGAGGTACGG", "values": [{"measurement": "PBM binding z-score", "setting": "[1]", "result": 2.8}, {"measurement": "PBM binding z-score", "setting": "[2]", "result": 2.56}, {"measurement": "PBM binding z-score", "setting": "[3]", "result": 2.39}, {"measurement": "PBM binding z-score", "setting": "[4]", "result": -0.167}, {"measurement": "PBM binding z-score", "setting": "[5]", "result": 2.61}, {"measurement": "PBM binding z-score", "setting": "[6]", "result": 1.54}, {"measurement": "PBM binding z-score", "setting": "[7]", "result": -0.299}, {"measurement": "PBM binding z-score", "setting": "[8]", "result": 0.59}]}
{"sequence": "TGAATGAGGTTAAAGATCTGGGAACGTGGCGTCG", "values": [{"measurement": "PBM binding z-score", "setting": "[1]", "result": 0.638}, {"measurement": "PBM binding z-score", "setting": "[2]", "result": 1.65}, {"measurement": "PBM binding z-score", "setting": "[3]", "result": 1.42}, {"measurement": "PBM binding z-score", "setting": "[4]", "result": 1.24}, {"measurement": "PBM binding z-score", "setting": "[5]", "result": 2.49}, {"measurement": "PBM binding z-score", "setting": "[6]", "result": 2.26}, {"measurement": "PBM binding z-score", "setting": "[7]", "result": 0.597}, {"measurement": "PBM binding z-score", "setting": "[8]", "result": 0.872}]}
{"sequence": "AGAACGAGGGCATTGAGTTGATAGCACGGGTGGC", "values": [{"measurement": "PBM binding z-score", "setting": "[1]", "result": 1.01}, {"measurement": "PBM binding z-score", "setting": "[2]", "result": 1.11}, {"measurement": "PBM binding z-score", "setting": "[3]", "result": 1.39}, {"measurement": "PBM binding z-score", "setting": "[4]", "result": 3.13}, {"measurement": "PBM binding z-score", "setting": "[5]", "result": 1.04}, {"measurement": "PBM binding z-score", "setting": "[6]", "result": 1.14}, {"measurement": "PBM binding z-score", "setting": "[7]", "result": -0.127}, {"measurement": "PBM binding z-score", "setting": "[8]", "result": 5.15}]}
{"sequence": "AGAACGAGGGCAACGAGTTGATAGCACGGGTGGC", "values": [{"measurement": "PBM binding z-score", "setting": "[1]", "result": 0.919}, {"measurement": "PBM binding z-score", "setting": "[2]", "result": 1.41}, {"measurement": "PBM binding z-score", "setting": "[3]", "result": 1.74}, {"measurement": "PBM binding z-score", "setting": "[4]", "result": 1.76}, {"measurement": "PBM binding z-score", "setting": "[5]", "result": 0.952}, {"measurement": "PBM binding z-score", "setting": "[6]", "result": 0.99}, {"measurement": "PBM binding z-score", "setting": "[7]", "result": -0.357}, {"measurement": "PBM binding z-score", "setting": "[8]", "result": 2.5}]}
{"sequence": "CGTCAAAGTTCAACTAAGGTAACGAAAAGCACGC", "values": [{"measurement": "PBM binding z-score", "setting": "[1]", "result": 4.12}, {"measurement": "PBM binding z-score", "setting": "[2]", "result": 5.98}, {"measurement": "PBM binding z-score", "setting": "[3]", "result": 6.71}, {"measurement": "PBM binding z-score", "setting": "[4]", "result": 4.46}, {"measurement": "PBM binding z-score", "setting": "[5]", "result": 4.91}, {"measurement": "PBM binding z-score", "setting": "[6]", "result": 5.09}, {"measurement": "PBM binding z-score", "setting": "[7]", "result": 1.67}, {"measurement": "PBM binding z-score", "setting": "[8]", "result": 3.6}]}
{"sequence": "CAAACTAGGTGACAGAGGTCAAAGTCCGTGCGTA", "values": [{"measurement": "PBM binding z-score", "setting": "[1]", "result": 4.61}, {"measurement": "PBM binding z-score", "setting": "[2]", "result": 5.54}, {"measurement": "PBM binding z-score", "setting": "[3]", "result": 4.74}, {"measurement": "PBM binding z-score", "setting": "[4]", "result": 2.18}, {"measurement": "PBM binding z-score", "setting": "[5]", "result": 6.14}, {"measurement": "PBM binding z-score", "setting": "[6]", "result": 4.15}, {"measurement": "PBM binding z-score", "setting": "[7]", "result": 1.75}, {"measurement": "PBM binding z-score", "setting": "[8]", "result": 4.09}]}
{"sequence": "ATATGTAGGTTAGCCGGGGTCATTCAGACTAGGC", "values": [{"measurement": "PBM binding z-score", "setting": "[1]", "result": 4.07}, {"measurement": "PBM binding z-score", "setting": "[2]", "result": 4.69}, {"measurement": "PBM binding z-score", "setting": "[3]", "result": 3.57}, {"measurement": "PBM binding z-score", "setting": "[4]", "result": 2.39}, {"measurement": "PBM binding z-score", "setting": "[5]", "result": 6.32}, {"measurement": "PBM binding z-score", "setting": "[6]", "result": 5.21}, {"measurement": "PBM binding z-score", "setting": "[7]", "result": 2.99}, {"measurement": "PBM binding z-score", "setting": "[8]", "result": 5.54}]}
{"sequence": "AGAACGAGCGCACGCTGAGTTGATAGCAGAGTAG", "values": [{"measurement": "PBM binding z-score", "setting": "[1]", "result": -1.25}, {"measurement": "PBM binding z-score", "setting": "[2]", "result": -0.476}, {"measurement": "PBM binding z-score", "setting": "[3]", "result": -0.51}, {"measurement": "PBM binding z-score", "setting": "[4]", "result": -0.346}, {"measurement": "PBM binding z-score", "setting": "[5]", "result": -0.489}, {"measurement": "PBM binding z-score", "setting": "[6]", "result": -0.752}, {"measurement": "PBM binding z-score", "setting": "[7]", "result": -1.21}, {"measurement": "PBM binding z-score", "setting": "[8]", "result": -0.599}]}
{"sequence": "TCGATTAGTTGAAGGGCAACCGACGAGTCCGTTT", "values": [{"measurement": "PBM binding z-score", "setting": "[1]", "result": 1.04}, {"measurement": "PBM binding z-score", "setting": "[2]", "result": 0.11}, {"measurement": "PBM binding z-score", "setting": "[3]", "result": 0.294}, {"measurement": "PBM binding z-score", "setting": "[4]", "result": 1.01}, {"measurement": "PBM binding z-score", "setting": "[5]", "result": 0.397}, {"measurement": "PBM binding z-score", "setting": "[6]", "result": -0.146}, {"measurement": "PBM binding z-score", "setting": "[7]", "result": -0.591}, {"measurement": "PBM binding z-score", "setting": "[8]", "result": 0.943}]}
{"sequence": "AGTCAAAGTTCACCAGGTAACGTAAGATTCAGCT", "values": [{"measurement": "PBM binding z-score", "setting": "[1]", "result": 4.3}, {"measurement": "PBM binding z-score", "setting": "[2]", "result": 6.02}, {"measurement": "PBM binding z-score", "setting": "[3]", "result": 6.53}, {"measurement": "PBM binding z-score", "setting": "[4]", "result": 4.1}, {"measurement": "PBM binding z-score", "setting": "[5]", "result": 5.25}, {"measurement": "PBM binding z-score", "setting": "[6]", "result": 2.88}, {"measurement": "PBM binding z-score", "setting": "[7]", "result": 0.769}, {"measurement": "PBM binding z-score", "setting": "[8]", "result": 4.32}]}
{"sequence": "ATCTCTAGGTAAAAATAGTTCAGTGAATGCAAAT", "values": [{"measurement": "PBM binding z-score", "setting": "[1]", "result": 1.13}, {"measurement": "PBM binding z-score", "setting": "[2]", "result": 1.01}, {"measurement": "PBM binding z-score", "setting": "[3]", "result": 0.9}, {"measurement": "PBM binding z-score", "setting": "[4]", "result": 0.16}, {"measurement": "PBM binding z-score", "setting": "[5]", "result": 0.292}, {"measurement": "PBM binding z-score", "setting": "[6]", "result": 0.72}, {"measurement": "PBM binding z-score", "setting": "[7]", "result": 0.138}, {"measurement": "PBM binding z-score", "setting": "[8]", "result": 0.549}]}
{"sequence": "CCGACTGGGGCAAGGTTACCCTAACGCACAGCCA", "values": [{"measurement": "PBM binding z-score", "setting": "[1]", "result": 1.51}, {"measurement": "PBM binding z-score", "setting": "[2]", "result": 0.945}, {"measurement": "PBM binding z-score", "setting": "[3]", "result": 1.06}, {"measurement": "PBM binding z-score", "setting": "[4]", "result": -0.485}, {"measurement": "PBM binding z-score", "setting": "[5]", "result": 1.08}, {"measurement": "PBM binding z-score", "setting": "[6]", "result": 1.47}, {"measurement": "PBM binding z-score", "setting": "[7]", "result": 0.84}, {"measurement": "PBM binding z-score", "setting": "[8]", "result": -0.188}]}
{"sequence": "ACAGACAGGTTATGAAGGTAACTCAGGCTATCAT", "values": [{"measurement": "PBM binding z-score", "setting": "[1]", "result": 0.833}, {"measurement": "PBM binding z-score", "setting": "[2]", "result": 0.914}, {"measurement": "PBM binding z-score", "setting": "[3]", "result": 0.793}, {"measurement": "PBM binding z-score", "setting": "[4]", "result": 0.197}, {"measurement": "PBM binding z-score", "setting": "[5]", "result": 0.932}, {"measurement": "PBM binding z-score", "setting": "[6]", "result": 1.51}, {"measurement": "PBM binding z-score", "setting": "[7]", "result": 0.368}, {"measurement": "PBM binding z-score", "setting": "[8]", "result": 0.373}]}
